Results: PubChem BioAssay (NCI)
The panel holds about 79,000 compounds, 15% with a hit somewhere; the sample as a whole holds those more often. Activity calls are given as the source filed them. Cut-off read from the data, not from the text of the source: active = growth inhibition above about 70%; inactive = the rest.

Assays:
[1] = NCI Yeast Anticancer Drug Screen. Data for the rad50 strain (AID 155);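 note: 0% = growth of vehicle-only cultures of the same strain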; conditions: S. cerevisiae rad50 strain growth inhibition, stronger effect = higher value
Procedure, shortened: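 Yeast carrying a defined DNA repair defect were exposed to test compounds, and growth was compared with vehicle-treated controls to give percent inhibition.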

[2] = NCI Yeast Anticancer Drug Screen. Data for the mec2-1 strain (AID 157); conditions: S. cerevisiae mec2-1 strain, stronger effect = higher value
Procedure, shortened: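 Each compound was tested on mec2-1 yeast, a strain altered in DNA damage repair or cell cycle control. Growth inhibition is reported relative to vehicle.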

[3] = NCI Yeast Anticancer Drug Screen. Data for the sgs1 mgt1 strain (AID 161);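 note: 0% = growth of cultures given vehicle only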; conditions: S. cerevisiae sgs1 mgt1 strain, stronger effect = higher value
Procedure, shortened: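 Read-out: growth inhibition vs vehicle controls. Cells: mutant yeast strain deficient in DNA damage repair.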

[4] = NCI Yeast Anticancer Drug Screen. Data for the cln2 rad14 strain (AID 165);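 note: 0% = growth equal to vehicle treated cultures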; conditions: S. cerevisiae cln2 rad14 strain, stronger effect = higher value
Procedure, shortened: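 Test compounds were added to cln2 rad14 yeast cultures; inhibition of growth was then determined by comparison with vehicle treatment.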

[5] = NCI Yeast Anticancer Drug Screen. Data for the bub3 strain (AID 167); conditions: S. cerevisiae bub3 mutant strain, stronger effect = higher value
Procedure, shortened: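 Compounds were applied to a genetically altered yeast strain carrying a cell-cycle control defect. Growth inhibition was scored against vehicle-treated controls.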

[6] = NCI Yeast Anticancer Drug Screen. Data for the mlh1 rad18 strain (AID 175); conditions: S. cerevisiae mlh1 rad18 strain growth inhibition, stronger effect = higher value
Procedure, shortened: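 Inhibition values reflect reduced growth of mutant yeast versus vehicle-treated controls following compound exposure; the mutations affect DNA damage repair.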

[7] = at 5.0 µM (retest, dose inferred, filed as 0.5)
[8] = at 50.0 µM (retest, dose inferred, filed as 5.0)

Measured: growth inhibition

COc1cc(/C=C/[N+](=O)[O-])cc(OC)c1OC
active: [1]; [8] 99% | [2]; [8] 99% | [3]; [8] 100% | [4]; [8] 99% | [5]; [8] 100% | [6]; [8] 99%
inactive: [1]; [7] 34% | [2]; [7] 22% | [3]; [7] 48% | [4]; [7] 13% | [5]; [7] 19% | [6]; [7] -8%

O=C(CBr)OCCBr
active: [1]; [8] 99% | [2]; [8] 99% | [3]; [7] 73% | [3]; [8] 100% | [4]; [8] 98% | [5]; [8] 99% | [6]; [8] 98%
inactive: [1]; [7] 59% | [2]; [7] 33% | [4]; [7] 25% | [5]; [7] 56% | [6]; [7] 29%

O=C(CBr)c1ccncc1
active: [1]; [7] 99% | [1]; [8] 99% | [2]; [7] 100% | [2]; [8] 100% | [3]; [7] 100% | [3]; [8] 99% | [4]; [7] 99% | [4]; [8] 99% | [5]; [7] 100% | [5]; [8] 99% | [6]; [7] 95% | [6]; [8] 98%

O=[n+]1c2ccccc2n([O-])c2ccccc21
inactive: [2]; [7] 22% | [3]; [7] 61% | [4]; [7] 18% | [5]; [7] 0%
active: [1]; [7] 93% | [1]; [8] 98% | [2]; [8] 99% | [3]; [8] 99% | [4]; [8] 98% | [5]; [8] 99% | [6]; [7] 79% | [6]; [8] 98%

COc1ccc(/C=C/[N+](=O)[O-])cc1
inactive: [2]; [7] 27% | [3]; [7] 65% | [4]; [7] 11% | [5]; [7] 14% | [6]; [7] -11%
active: [1]; [7] 71% | [1]; [8] 99% | [2]; [8] 100% | [3]; [8] 100% | [4]; [8] 99% | [5]; [8] 99% | [6]; [8] 99%

CC/C(=C\c1ccccc1)[N+](=O)[O-]
inactive: [1]; [7] 64% | [2]; [7] 11% | [3]; [7] 25% | [4]; [7] 14% | [5]; [7] 28%
active: [1]; [8] 99% | [2]; [8] 100% | [3]; [8] 100% | [4]; [8] 99% | [5]; [8] 100%

O=C(CF)CCl
inactive: [2]; [7] 25% | [3]; [8] 65% | [5]; [7] 32% | [6]; [7] 69%
active: [1]; [7] 89% | [1]; [8] 98% | [2]; [8] 99% | [3]; [7] 88% | [4]; [7] 79% | [4]; [8] 99% | [5]; [8] 99% | [6]; [8] 98%

O=[N+]([O-])c1cc(Cl)c(Cl)cc1[N+](=O)[O-]
active: [1]; [7] 83% | [1]; [8] 99% | [2]; [8] 99% | [3]; [8] 100% | [4]; [8] 99% | [5]; [8] 99% | [6]; [8] 98%
inactive: [2]; [7] 16% | [3]; [7] 41% | [4]; [7] -2% | [5]; [7] 14% | [6]; [7] -11%

O=C([O][Hg][CH2]C1COC([CH2][Hg][O]C(=O)c2ccccc2)CO1)c1ccccc1 (stereo not given)
active: [1]; [7] 98% | [1]; [8] 98% | [2]; [7] 99% | [2]; [8] 99% | [3]; [7] 99% | [3]; [8] 99% | [3]; at 50.0 µM 89.5% | [4]; [7] 97% | [4]; [8] 98% | [4]; at 50.0 µM 90.6% | [5]; [7] 100% | [5]; [8] 99% | [5]; at 50.0 µM 89.7% | [6]; [7] 98% | [6]; [8] 98%

CC[C@@H](C)[C@@H]1NC(=O)C(NC(=O)C(CC(C)C)N(C)C(=O)C2CCCN2C(=O)C(C)O)C(C)OC(=O)C(Cc2ccc(OC)cc2)N(C)C(=O)C2CCCN2C(=O)C(CC(C)C)NC(=O)C(C)C(=O)C(C(C)C)OC(=O)C[C@H]1O (stereo not given in full)
inactive: [1]; [7] 51% | [3]; [7] 58% | [4]; [7] 43% | [5]; [7] 28% | [6]; [7] 50%
active: [1]; [8] 96% | [1]; at 50.0 µM 81.3% | [3]; [8] 89% | [3]; at 50.0 µM 83.2% | [4]; [8] 74% | [4]; at 50.0 µM 80.6% | [5]; [8] 72% | [5]; at 50.0 µM 85.2% | [6]; [8] 98% | [6]; at 50.0 µM 79.8%

CCCCCCCNC(=O)CI
inactive: [1]; [7] 42% | [2]; [7] 13% | [3]; [7] 33% | [4]; [7] 9% | [5]; [7] 52% | [6]; [7] 23%
active: [1]; [8] 99% | [2]; [8] 100% | [3]; [8] 100% | [4]; [8] 94% | [5]; [8] 100% | [6]; [8] 99%

CC(Cc1ccc2c(c1)OCO2)NN (stereo not given)
inactive: [1]; [7] -2% | [1]; [8] 37% | [2]; [7] -5% | [2]; [8] 6% | [3]; [7] -2% | [3]; [8] 59% | [4]; [7] -5% | [4]; [8] -8% | [5]; [7] 2% | [5]; [8] 34% | [6]; [7] -20% | [6]; [8] 16%

O=[N+]([O-])/C=C/c1cccc([N+](=O)[O-])c1
active: [1]; [7] 98% | [1]; [8] 99% | [2]; [7] 99% | [2]; [8] 100% | [3]; [7] 100% | [3]; [8] 100% | [4]; [8] 99% | [5]; [7] 97% | [5]; [8] 100% | [6]; [8] 99%
inactive: [4]; [7] 35% | [6]; [7] -9%
